Out of some 69,000 compounds screened, about 8,600 (12%) showed an effect of 50% or more. The list comes from a sample in which strong results are over-represented; it also holds similar structures and randomly drawn compounds.

This assay has as its system Plasmodium berghei. Briefly: Screen against P. berghei liver stage (PbLuc), transformed with Luciferase, at 10uM. The class given is functional, HepG2. The settings on record: tested at 10 uM.
Take `COc1cccc(CN2CCc3nc(C(N)=O)sc3CC2)c1`: the INHIBITION is 2.41%.

Take `CC(C)n1c2ccccc2c2c1cc(C(=O)N(C)C)n2C`: the INHIBITION is 82%.

`COc1ccc(CN2C[C@@H]3CCCO[C@@H]3[C@H](NS(C)(=O)=O)C2)cc1`: the INHIBITION is 2.01%.

Take `CSCC[C@@H](CO)Nc1ccc(-c2nc(C3CC3)no2)cn1`: the INHIBITION is reported as 54.4%.

Consider `CCc1nc(C2CCCN2C(=O)c2cnc3n[nH]c(C)c3c2)no1` (stereo unspecified), for which the INHIBITION was determined as 27%.

For the compound `CN(C)C(=O)C1CCC2(CCN(Cc3cnn(C)c3)CC2)C1` (stereo unspecified), the INHIBITION amounted to 55.5%.

Turning to `CN(C)C(=O)N1CCC2(CCCN(Cc3cnn(C)c3)C2)C1` (stereo unspecified), the INHIBITION is listed as 52.9%.

For `CC(=O)N1CC(c2ccnc(Nc3ccc(C)cn3)n2)C1`, the INHIBITION was -9.32%.

Turning to `Cc1cccc(N2CCN(C(=O)c3c(C)nn(C)c3C)CC2)c1C`, the INHIBITION is 54.8%.

Turning to `O=C(c1ncn2c(C3CCN(CC4CC4)CC3)ccnc12)N1CCCC1`, the INHIBITION is reported as 12.7%.

Turning to `O=C1NCCN(C(=O)CN2CCOC2=O)C1c1cccc(F)c1` (stereo unspecified), the INHIBITION was 32%.

Turning to `c1ccc(CO[C@H]2CC[C@H]3[C@H]2OCCN3Cc2nccs2)nc1`, the INHIBITION is reported as 22.2%.

Turning to `CC(C(=O)N1CCCCC1)N1CCN(c2ncc(Cl)cn2)CC1` (stereo unspecified), the INHIBITION was -15%.

On to `COc1cccc(NC(=O)CC2Cn3ncnc3NC2=O)c1` (stereo unspecified), for which the INHIBITION amounted to 25.9%.

For the compound `CC[C@H](C)[C@H](N)C(=O)N1CC(=O)c2sc(NC3CCCCC3)nc2C1`, the INHIBITION is given as 35.2%.

On to `CNC(=O)C(NC(=O)c1ccn(C)c(=O)c1)c1ccccc1` (stereo unspecified), for which the INHIBITION was determined as -25.9%.

`Cc1cc(CN(C)C(=O)CC(C)C)no1`: the INHIBITION turned out to be -7.93%.

Regarding `CC(C)c1nc2c(n1C)CCN(Cc1cccc(OCC(N)=O)c1)C2`, the INHIBITION is 7.08%.

Take `COc1cc(CNC(C)Cn2cccn2)cc(Cl)c1OC` (stereo unspecified): the INHIBITION is on record as -3.7%.

Consider `Cc1noc(CC2CCN(Cc3ccc(CCC(C)(C)O)cc3)CC2)n1`, for which the INHIBITION worked out at 40.2%.

In the case of `CN(C)Cc1n[nH]c2c1CCN(Cc1cccs1)C2`, the INHIBITION is 34.6%.

On to `CC(C)n1cnnc1C1CCCN(S(=O)(=O)CCCC#N)C1` (stereo unspecified), for which the INHIBITION was 48.3%.

As to `Cn1cc(C(=O)N2CC[C@@H]3[C@@H]2CCN3Cc2cccc(C#N)c2)cn1`, the INHIBITION was 41.6%.

Turning to `CCc1ncc2c(n1)CN(CC(=O)Nc1cccnc1)CC2`, the INHIBITION was determined as 19.4%.

For the compound `COCC1c2nnn(C)c2CCN1C(=O)COc1ccccc1C` (stereo unspecified), the INHIBITION was determined as 22.2%.

Regarding `CC[C@@H]1N(Cc2ccsc2)CCC[C@]12CCC(=O)N2CCOC`, the INHIBITION stood at 52.4%.

With `Cc1ccc(CN2CCc3c(nnn3C)C2COCc2ccccc2)s1` (stereo unspecified), the INHIBITION is on record as 59.3%.

As for `CNc1ncccc1CN1CCCCC1c1ccnc(N)n1` (stereo unspecified), the INHIBITION came to 32.3%.

For the compound `CCC(CO)N(Cc1ccncc1)Cc1c[nH]nc1-c1ccc(F)cc1` (stereo unspecified), the INHIBITION is on record as 57.6%.

On to `CN(C)C(=O)CN1CCC2(COCc3cnc(-c4cccnc4)nc32)C1` (stereo unspecified), for which the INHIBITION worked out at 69.3%.

Regarding `COc1cccc(CNC(=O)CCOc2ccccc2C)c1`, the INHIBITION worked out at 2.43%.

Consider `Cc1ccc(C(=O)N2CCc3ncc(Cn4cccn4)n3CC2)cn1`, for which the INHIBITION is on record as 30.3%.

In the case of `CCC(C)(CC(=O)OC)NCc1noc(C)n1` (stereo unspecified), the INHIBITION turned out to be -31.9%.

`O=C(NCC1CCCO1)c1nc2c(s1)CCCN2Cc1ccccc1` (stereo unspecified): the INHIBITION is -57.7%.

Regarding `CC(C)N(CC(=O)Nc1ccc(Br)cc1Cl)Cc1cccnc1`, the INHIBITION came to 73.2%.

For `Cc1cnc(-c2nc(NC3CC3)ncc2-c2cc(C)no2)cn1`, the INHIBITION is 8.72%.

Turning to `CC1CN(C)CCN1C(=O)c1ccc(-n2cnnc2)cc1` (stereo unspecified), the INHIBITION was found to be 66.1%.

In the case of `CS(=O)(=O)N[C@@H]1CN(C(=O)c2cc3ccccc3s2)C[C@H]1O`, the INHIBITION was determined as -19.7%.

With `O=C(Nc1ccccc1)N1C[C@@H]2C[C@H](C(=O)N3CCOCC3)[C@H](C1)O2`, the INHIBITION came to 55.4%.

With `Cc1nnc(NC(=O)CN2CCOC(Cn3cccn3)C2)s1` (stereo unspecified), the INHIBITION came out at 17.4%.

As to `Cc1ccoc1C(=O)N1C[C@@H]2[C@@H](C1)OCC(=O)N2Cc1cccnc1`, the INHIBITION was found to be 0%.

With `Cc1cc(F)ccc1N1CCCC(NC(=O)CCc2ccncc2)C1` (stereo unspecified), the INHIBITION is 29%.

`Cc1ccc(CN2CCC3(CC2)CCN(C(=O)c2cccn2C)C3)cc1`: the INHIBITION came out at 6.27%.

With `Cn1nc2c(cc1=O)CN(c1nc3ccccc3s1)CC2`, the INHIBITION came to -80.7%.

As to `Cc1ccccc1C(C)N(C)Cc1nc2c(cnn2C)c(=O)[nH]1` (stereo unspecified), the INHIBITION is 26.45%.

Regarding `COc1cccc(C2(CNC(C)c3nnc(C)o3)CCCC2)c1` (stereo unspecified), the INHIBITION was determined as 3.03%.

For the compound `CO[C@H]1CCN(Cc2ccccn2)[C@@H]2CN(Cc3ccco3)C[C@H]12`, the INHIBITION was -11.1%.

For the compound `CCOC(C)c1noc(CN2CCN(Cc3ccno3)CC2)n1` (stereo unspecified), the INHIBITION worked out at 33.4%.

In the case of `O=C1CCC(c2ccccc2)=NN1CN1CCCCCC1`, the INHIBITION is listed as 25.3%.

For the compound `Cc1nc2c(c(N[C@H](C(N)=O)C(C)C)n1)Cc1ccccc1OC2`, the INHIBITION is recorded as -19.8%.

As to `CCc1noc(CCC(=O)N[C@@H]2CC[C@@H](n3ccnc3)[C@@H]2O)n1`, the INHIBITION is 8.72%.

Take `Cc1nc(CO[C@H]2CN(C(=O)c3ccc[nH]3)[C@@H]3COC[C@H]23)cs1`: the INHIBITION amounted to 13.1%.

Turning to `CNc1ncc(CN(C)Cc2cc(O)c3cccc(Cl)c3n2)cn1`, the INHIBITION stood at 60.4%.

As to `Cc1cccc(CO[C@@H]2CC[C@H]3[C@H]2OCCN3Cc2ccoc2)n1`, the INHIBITION is 67.5%.

Consider `Cc1ncsc1CCN(C)C(=O)c1c(O)cccc1O`, for which the INHIBITION is reported as 25.1%.

Take `CC(=O)N1CCCC1c1ccc(-c2c(C)noc2C)cn1` (stereo unspecified): the INHIBITION is on record as 25.6%.

As to `CC1(C)Oc2ccc(S(=O)(=O)NCCCn3ccnc3)cc2NC1=O`, the INHIBITION is listed as 17.4%.

As to `CN1CCC(c2nnc3n2CCN(S(=O)(=O)c2ccccc2Cl)C3)CC1`, the INHIBITION is reported as 10.75%.

Take `O=C(Cc1cccs1)Nc1cnn(C2CCOCC2)c1`: the INHIBITION was found to be 71.3%.

On to `CS(=O)(=O)N1CCCC(Cc2cncc(-c3ccccc3C(=O)O)n2)C1` (stereo unspecified), for which the INHIBITION is recorded as -1.85%.

With `Cc1ccc(CC(=O)N2CCC(Nc3cccnn3)CC2)s1`, the INHIBITION was -58.0025%.

On to `Cc1ccc(CN(Cc2nc3c(cnn3C)c(=O)[nH]2)C2CC2)o1`, for which the INHIBITION is reported as 15.5%.

Take `COCCN(Cc1ccoc1)C(=O)c1ccc(Cl)s1`: the INHIBITION worked out at 25.1%.

On to `Cn1cc(CN2C[C@@H](NC(=O)c3cscn3)[C@H]3OCCC[C@H]32)cn1`, for which the INHIBITION came out at -4.88%.

For the compound `COc1c(C2CCCN2C(=O)c2scnc2C)c(C)nn1C` (stereo unspecified), the INHIBITION was 25.1%.

With `COCCn1c2c(ccc1=O)CC(NCc1cccnc1OC)CC2` (stereo unspecified), the INHIBITION is 41.2%.

For the compound `COc1ccc(CN2CCO[C@@H]3C[C@@H](C(=O)NC(C)C)C[C@H]32)cc1`, the INHIBITION stood at 26.5%.

Consider `COCCNC(=O)Cn1c(-c2ccc(F)cc2)nc(C)c(CCO)c1=O`, for which the INHIBITION is listed as -20.7%.

Consider `CN(Cc1ccon1)C(=O)C1CC(=O)N(Cc2cccnc2)C1` (stereo unspecified), for which the INHIBITION is listed as -49.3%.

As for `Cc1nnc(NC(=O)NC2CCOc3ccccc32)s1` (stereo unspecified), the INHIBITION is reported as 13.5%.

`Cc1cccc(CN2C[C@@H]3CN(C(=O)[C@H]4CCCO4)C[C@@H]3C2=O)c1`: the INHIBITION was 58.2%.

Source of the values: ChEMBL document CHEMBL4513216, “Probing the Open Global Health Chemical Diversity Library for Multistage-Active Starting Points for Next-Generation Antimalarials” (ACS Infect Dis, 2020).
